# Data as given in PubChem BioAssay (NCATS).
# Unmarked numbers belong to inactive results. Inconclusive results are not listed. Calls of active or inactive are those of the source. Unless noted, calls come from the whole dose curve; as a rule, active = well fitted curve in either direction with a large enough effect (not every such curve was filed as active); inconclusive = small, poorly fitted or top-dose-only effect, or another doubt; inactive = flat fitted curve, though single readings scatter.
# Tests used:
# [1] = AP1 Signaling Pathway (AID 357); conditions: ME-180 AP-1-bla reporter, EGF-induced, beta-lactamase ratio, 5 h; at 17.2 µM (top of the series) unless noted;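 note: ME-180 reporter cells stimulated with EGF at its EC50 level; % is set by controls: 0 for no effect and ±100 for the full control effect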
# In short: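 Cells are seeded overnight, exposed to compound titrations and an EC50 level of EGF for 5 hours at 37 °C, then loaded with CCF4 dye for 2.5 hours. Beta-lactamase activity under the AP-1 element is read as a blue/green ratio.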
# [2] = NFAT Signaling Pathway (AID 444); conditions: Jurkat NFAT-bla M1, carbachol, beta-lactamase ratio, 5 h; at 17.2 µM (top of the series) unless noted;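 note: carbachol stimulus at about its EC50 of 1 µM final; % is set by controls: 0 for no effect and ±100 for the full control effect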
# In short: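 Jurkat cells carrying an NFAT-driven β-lactamase reporter and co-transfected muscarinic M1 receptor were treated with compound plus carbachol (1 uM final, an EC50 level) for 5 h at 37 °C. CCF4 loading followed for 1 h at RT; 460/530 nm ratio gave %activity.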
# [3] = Stat Signaling Pathway (AID 446); conditions: ME-180 SIE beta-lactamase reporter, IL-6 stimulated, 5 h; at 17.2 µM (top of the series) unless noted;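 note: ME-180 cervical cancer cells given 40 pM IL-6 alongside compound; SIE-controlled beta-lactamase reporter measured as 460/530 nm FRET emission ratio; % is set by controls: 0 for no effect and ±100 for the full control effect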
# In short: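 Normalization used AC90 stimulation (300 pM IL-6) and AC90 inhibition (125 nM pan-JAK inhibitor at 40 pM IL-6). The underlying signal is SIE-driven beta-lactamase in ME-180 cells after 5 h IL-6 exposure with compound.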
# [4] = target: Glucocorticoid receptor (Homo sapiens) (UniProt P04150); assay: GR-GFP Redistribution (AID 450;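 active = compounds whose dose series gives a full or clear partial fitted curve of increased nuclear translocation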; note: potency is the fitted concentration of half-maximal effect)
# Glucocorticoid receptor (Homo sapiens), sequence (P04150 whole entry, looked up, the tested form may be a part): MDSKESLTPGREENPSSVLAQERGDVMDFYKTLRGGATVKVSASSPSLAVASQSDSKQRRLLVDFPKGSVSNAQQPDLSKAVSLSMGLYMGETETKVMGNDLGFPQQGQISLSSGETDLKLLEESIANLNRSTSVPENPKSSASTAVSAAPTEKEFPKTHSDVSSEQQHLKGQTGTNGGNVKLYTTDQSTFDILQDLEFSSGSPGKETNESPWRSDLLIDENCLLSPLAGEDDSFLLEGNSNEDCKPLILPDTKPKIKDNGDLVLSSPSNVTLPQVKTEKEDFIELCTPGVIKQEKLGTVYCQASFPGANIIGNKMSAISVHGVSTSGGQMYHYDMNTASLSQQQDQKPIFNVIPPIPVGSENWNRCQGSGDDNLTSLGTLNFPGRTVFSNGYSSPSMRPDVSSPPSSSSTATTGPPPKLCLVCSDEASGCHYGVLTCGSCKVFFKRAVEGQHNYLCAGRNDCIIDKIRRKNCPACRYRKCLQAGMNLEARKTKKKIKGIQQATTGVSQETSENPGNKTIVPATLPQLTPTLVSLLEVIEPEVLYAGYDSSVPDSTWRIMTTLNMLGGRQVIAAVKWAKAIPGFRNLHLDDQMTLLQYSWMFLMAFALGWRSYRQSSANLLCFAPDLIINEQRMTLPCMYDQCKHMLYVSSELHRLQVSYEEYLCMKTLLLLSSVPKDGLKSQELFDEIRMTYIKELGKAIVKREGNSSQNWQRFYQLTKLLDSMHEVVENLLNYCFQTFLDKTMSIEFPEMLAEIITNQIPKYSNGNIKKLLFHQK
# [5] = target: Glucocorticoid receptor (Homo sapiens) (UniProt P04150); assay: GR-EFC Redistribution (AID 451; calls by dose curve; note: potency is the fitted concentration of half-maximal effect); conditions: CHO-K1 GR-EFC translocation, beta-gal luminescence, 2 h
# In short: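 CHO-K1 cells stably expressing nuclear-localized β-gal enzyme acceptor and GR fused C-terminally to the enzyme donor fragment; ligand-driven nuclear translocation restores β-gal by complementation. Compounds titrated up to 46 uM final, 2 h at 37 °C; luminescence read.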
# [6] = target: Mitogen-activated protein kinase 10 (Mus musculus) (UniProt Q61831); assay: JNK3 AlphaScreen Assay (AID 530);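 note: kinase came from lysate of stimulated human HepG2 cells; signal reports phosphorylation of biotinylated GST-cJun 1-79 at Ser73 with 10 µM ATP; % is set by controls: 0 for no effect and ±100 for the full control effect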
# In short: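 Phosphorylation of biotinylated GST-cJun(1-79) at Ser73 is measured by AlphaScreen proximity luminescence. Enzyme is JNK3 in HepG2 lysates activated with interleukin-1beta and tumor necrosis factor alpha; ATP is 10 uM final.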
# [7] = target: 3',5'-cyclic-AMP phosphodiesterase 4B (Homo sapiens) (UniProt Q07343); assay: qHTS Assay for Inhibitors of PDE-IV (AID 607; active = well fitted activation curve with a large enough effect in the main read-out, with a control signal flat, not every such curve was filed as active; note: % of control where 0% means no effect)
# 3',5'-cyclic-AMP phosphodiesterase 4B (Homo sapiens), sequence (Q07343 whole entry, looked up): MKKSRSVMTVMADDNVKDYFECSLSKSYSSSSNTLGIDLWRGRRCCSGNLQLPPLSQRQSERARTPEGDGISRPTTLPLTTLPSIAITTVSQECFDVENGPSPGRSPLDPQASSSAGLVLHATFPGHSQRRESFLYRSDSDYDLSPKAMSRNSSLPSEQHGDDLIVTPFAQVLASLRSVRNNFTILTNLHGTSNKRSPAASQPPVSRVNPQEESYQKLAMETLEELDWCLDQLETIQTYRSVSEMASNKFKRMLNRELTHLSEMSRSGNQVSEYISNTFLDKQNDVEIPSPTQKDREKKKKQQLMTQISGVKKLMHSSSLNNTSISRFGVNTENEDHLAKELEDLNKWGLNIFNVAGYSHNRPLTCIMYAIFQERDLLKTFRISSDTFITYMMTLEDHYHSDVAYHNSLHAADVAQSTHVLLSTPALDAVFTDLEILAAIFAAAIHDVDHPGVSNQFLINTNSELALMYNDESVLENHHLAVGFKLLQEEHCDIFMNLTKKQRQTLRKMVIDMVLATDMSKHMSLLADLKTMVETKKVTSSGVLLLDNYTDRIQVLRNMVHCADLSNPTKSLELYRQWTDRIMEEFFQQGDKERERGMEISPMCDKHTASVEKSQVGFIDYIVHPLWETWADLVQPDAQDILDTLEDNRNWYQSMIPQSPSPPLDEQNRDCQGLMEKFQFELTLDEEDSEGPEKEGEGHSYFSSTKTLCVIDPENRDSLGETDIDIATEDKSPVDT
# In short: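 HEK293 ACTOne cells with CNG channel (1000/well), endogenous PDE4; membrane potential dye, compounds up to 22.9 uM final. Fluorescence Ex 535/Em 590; RO 20-1724 (100 uM final) as reference.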
# [8] = target: Ubiquitin carboxyl-terminal hydrolase 1 (Homo sapiens) (UniProt O94782); assay: Inhibitors of USP1/UAF1: Pilot qHTS (AID 504865; active = well fitted curve in the direction sought with a large enough effect; an effect the other way counts as inactive or inconclusive;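 note: rhodamine fluorescence freed from ubiquitin-rhodamine substrate followed over time; top concentration of the series differs between compounds; % is set by controls: 0 for no effect and ±100 for the full control effect; nearly all actives have a fitted effect of over 35% in size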)
# Ubiquitin carboxyl-terminal hydrolase 1 (Homo sapiens), sequence (O94782 whole entry, looked up): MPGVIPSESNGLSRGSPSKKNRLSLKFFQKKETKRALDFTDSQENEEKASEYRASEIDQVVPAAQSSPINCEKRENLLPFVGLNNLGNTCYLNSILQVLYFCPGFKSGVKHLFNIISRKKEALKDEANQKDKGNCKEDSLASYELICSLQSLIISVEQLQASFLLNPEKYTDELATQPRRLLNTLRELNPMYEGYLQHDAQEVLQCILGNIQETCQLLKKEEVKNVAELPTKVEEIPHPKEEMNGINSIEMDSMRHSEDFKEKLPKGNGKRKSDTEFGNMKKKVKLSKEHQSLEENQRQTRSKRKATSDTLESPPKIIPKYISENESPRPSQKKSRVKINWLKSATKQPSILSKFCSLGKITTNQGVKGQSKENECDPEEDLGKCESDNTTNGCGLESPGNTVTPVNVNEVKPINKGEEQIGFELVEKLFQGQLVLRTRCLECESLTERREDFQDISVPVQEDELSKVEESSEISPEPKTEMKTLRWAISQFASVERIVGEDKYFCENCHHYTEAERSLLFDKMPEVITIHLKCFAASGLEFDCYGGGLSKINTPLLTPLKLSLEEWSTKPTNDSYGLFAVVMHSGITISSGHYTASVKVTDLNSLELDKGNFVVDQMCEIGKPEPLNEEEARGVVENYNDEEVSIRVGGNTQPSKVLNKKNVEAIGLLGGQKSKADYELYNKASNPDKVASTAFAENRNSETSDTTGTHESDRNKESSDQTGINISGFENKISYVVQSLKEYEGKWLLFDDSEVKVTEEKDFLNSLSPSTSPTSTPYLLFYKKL
# In short: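 1nM USP1/UAF1 + cpd, 15 min RT; start w/ Ub-Rho 150nM final; kinetic FL 480/540 nm, 6 reads q60 s. Buffer 50mM HEPES pH 7.8, 0.5mM EDTA, 1mM TCEP, 0.01% Tween-20, 0.1 mg/ml BSA.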
# [9] = target: Cytochrome P450 2D6 (Homo sapiens) (UniProt P10635); assay: qHTS Assay for Inhibitors and Substrates of Cytochrome P450 2D6 (AID 891; active = well fitted curve in the direction sought with a large enough effect; an effect the other way counts as inactive or inconclusive; note: potency is the fitted concentration of half-maximal effect; nearly all actives have a fitted effect of over 60% in size)
# Cytochrome P450 2D6 (Homo sapiens), sequence (P10635 whole entry, looked up): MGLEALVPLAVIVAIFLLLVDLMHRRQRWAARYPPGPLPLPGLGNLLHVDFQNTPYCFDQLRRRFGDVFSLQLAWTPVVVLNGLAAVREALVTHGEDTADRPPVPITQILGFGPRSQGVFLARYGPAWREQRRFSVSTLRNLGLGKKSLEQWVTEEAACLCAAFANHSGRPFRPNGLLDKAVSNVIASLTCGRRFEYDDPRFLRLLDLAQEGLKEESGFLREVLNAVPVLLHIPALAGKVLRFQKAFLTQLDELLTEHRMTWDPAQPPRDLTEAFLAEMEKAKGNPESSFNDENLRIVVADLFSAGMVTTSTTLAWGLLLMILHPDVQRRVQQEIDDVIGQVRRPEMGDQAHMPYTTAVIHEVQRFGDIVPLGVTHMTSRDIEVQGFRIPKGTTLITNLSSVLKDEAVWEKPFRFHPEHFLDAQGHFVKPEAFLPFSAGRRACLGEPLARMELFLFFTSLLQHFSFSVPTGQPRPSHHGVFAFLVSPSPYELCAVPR
# In short: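 Luminescent read-out of luciferin formed by 5 nM human CYP2D6 demethylating 30 uM Luciferin-ME EGE (Km level) over 60 min at room temperature after NADPH regeneration addition. Data normalized to full inhibition by 1.43 uM quinidine.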
# [10] = target: Cytochrome P450 2C19 (Homo sapiens) (UniProt P33261); assay: qHTS Assay for Inhibitors and Substrates of Cytochrome P450 2C19 (AID 899; active = well fitted curve in the direction sought with a large enough effect; an effect the other way counts as inactive or inconclusive; note: potency is the fitted concentration of half-maximal effect; nearly all actives have a fitted effect of over 60% in size)
# Cytochrome P450 2C19 (Homo sapiens), sequence (P33261 whole entry, looked up): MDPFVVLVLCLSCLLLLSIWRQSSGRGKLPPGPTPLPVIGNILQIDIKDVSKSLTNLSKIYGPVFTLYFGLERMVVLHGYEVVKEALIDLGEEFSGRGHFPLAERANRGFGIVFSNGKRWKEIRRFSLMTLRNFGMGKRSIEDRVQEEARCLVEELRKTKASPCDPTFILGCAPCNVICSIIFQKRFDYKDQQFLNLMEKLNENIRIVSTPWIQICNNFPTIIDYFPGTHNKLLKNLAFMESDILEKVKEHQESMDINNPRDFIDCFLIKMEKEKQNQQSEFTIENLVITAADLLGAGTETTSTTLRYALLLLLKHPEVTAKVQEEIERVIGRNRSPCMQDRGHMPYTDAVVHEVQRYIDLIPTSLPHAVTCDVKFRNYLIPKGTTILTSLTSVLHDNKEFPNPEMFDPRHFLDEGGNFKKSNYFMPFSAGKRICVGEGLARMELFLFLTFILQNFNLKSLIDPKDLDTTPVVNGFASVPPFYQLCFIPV
# In short: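 Human CYP2C19 (5nM) with Luciferin-H EGE at 10uM (its KM) in 50mM KPO4 was preincubated with compound for 10 min at 37C. NADPH regeneration started a 60 min 37C reaction. Luciferin was read by luminescence, normalized to 57uM ketoconazole.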
# [11] = qHTS Assay for Identification of Small Molecule Antagonists for NFkB Signaling Pathway (AID 895; active = well fitted inhibition curve with a large enough effect in the signal ratio, with a control signal flat, not every such curve was filed as active; the % refers to the signal ratio; note: % is set by controls: 0 for no effect and ±100 for the full control effect)
# In short: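 NFkB-bla ME-180 cervical carcinoma cells with beta-lactamase reporter under NFkB response element; compounds added, then TNF alpha at 10 pM final (EC50), 5 h at 37 C. LiveBLAzer substrate 2 h, room temperature; emission 460/530 nm at 405 nm excitation.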
# [12] = qHTS Assay for Identification of Small Molecule Agonists for Thrombopoietin (TPO) Signaling Pathway (AID 917; active = well fitted curve in the direction sought with a large enough effect; an effect the other way counts as inactive or inconclusive; note: % is set by controls: 0 for no effect and ±100 for the full control effect)
# In short: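 Ba/F3 (mouse) + hTPO receptor + GpIIb-promoter luciferase; IL-3 withdrawn overnight; compound + 26 pM TPO (EC50), 24 hrs, 37 C, 5% CO2; Steadylite luminescence, 10 min RT.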
# [13] = target: Muscarinic acetylcholine receptor M1 (Rattus norvegicus) (UniProt P08482); assay: qHTS Assay for Antagonists of Acetylcholine Muscarinic M1 Receptor: Kinetic Measurement of Intracellular Calcium Response (AID 943; active = well fitted curve in the direction sought with a large enough effect; an effect the other way counts as inactive or inconclusive;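 note: Fluo-4 calcium signal as peak divided by basal fluorescence over 4 min; nearly all actives have a fitted effect of over 75% in size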)
# Muscarinic acetylcholine receptor M1 (Rattus norvegicus), sequence (P08482 whole entry, looked up): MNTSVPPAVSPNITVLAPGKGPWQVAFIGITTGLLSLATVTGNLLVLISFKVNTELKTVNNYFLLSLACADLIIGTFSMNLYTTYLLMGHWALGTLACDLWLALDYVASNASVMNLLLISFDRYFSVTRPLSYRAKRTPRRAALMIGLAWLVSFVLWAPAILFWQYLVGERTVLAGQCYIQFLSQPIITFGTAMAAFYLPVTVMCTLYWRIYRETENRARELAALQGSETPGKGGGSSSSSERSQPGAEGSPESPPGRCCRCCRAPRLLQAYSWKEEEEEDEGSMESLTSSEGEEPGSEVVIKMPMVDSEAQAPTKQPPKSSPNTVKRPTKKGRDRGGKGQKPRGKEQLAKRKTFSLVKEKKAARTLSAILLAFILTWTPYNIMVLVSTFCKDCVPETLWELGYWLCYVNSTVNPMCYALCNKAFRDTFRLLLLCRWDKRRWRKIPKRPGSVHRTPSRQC
# In short: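 Antagonism is measured as inhibition of the carbachol-evoked calcium rise in CHO cells transfected with rat M1. Cells are dye-loaded, exposed to compound for 10 min, then stimulated with 100 nM carbachol (EC80).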
# [14] = target: Pyruvate kinase (Leishmania mexicana) (UniProt Q27686); assay: qHTS Validation Assay for Inhibitors of Leishmania Mexicana Pyruvate Kinase (AID 945; active = well fitted curve in the direction sought with a large enough effect; an effect the other way counts as inactive or inconclusive;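 note: 0% = DMSO only neutral control wells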)
# Pyruvate kinase (Leishmania mexicana), sequence (Q27686 2-499 E452W): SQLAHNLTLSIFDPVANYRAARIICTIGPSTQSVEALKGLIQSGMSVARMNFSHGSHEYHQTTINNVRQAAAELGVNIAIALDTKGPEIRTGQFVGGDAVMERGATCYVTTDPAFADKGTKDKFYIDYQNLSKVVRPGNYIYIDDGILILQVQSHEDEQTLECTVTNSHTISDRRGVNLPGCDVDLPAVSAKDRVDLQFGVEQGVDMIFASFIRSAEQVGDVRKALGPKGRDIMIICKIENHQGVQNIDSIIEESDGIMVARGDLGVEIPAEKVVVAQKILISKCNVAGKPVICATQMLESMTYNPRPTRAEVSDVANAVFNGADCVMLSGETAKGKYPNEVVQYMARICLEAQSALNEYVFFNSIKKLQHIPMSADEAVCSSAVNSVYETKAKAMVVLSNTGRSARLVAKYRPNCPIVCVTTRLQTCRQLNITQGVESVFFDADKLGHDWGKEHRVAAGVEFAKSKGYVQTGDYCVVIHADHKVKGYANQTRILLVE
# In short: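 Mutant LmPYK (E451W), 0.2 nM, plus 0.5 mM PEP and 0.1 mM ADP in 50 mM imidazole pH 7.2 containing 0.01% Tween 20 and 0.05% BSA. Incubated 1 h at room temperature; luminescence via PKLight, normalized to DMSO.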
# [15] = target: Pyruvate kinase PKM (Homo sapiens) (UniProt P14618); assay: qHTS Assay for Activators of Human Muscle Pyruvate Kinase (AID 954; active = well fitted curve in the direction sought with a large enough effect, not every such curve was filed as active;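 note: 0% = uninhibited enzyme and -100% = no enzyme or full thiadiazolimine inhibition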)
# In short: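 Compound pinned into substrate mix (0.5 mM PEP, 0.1 mM ADP), then 0.1 nM PKM2 added; 1 h, RT. Stop/detection luciferase reagent added, luminescence read. Normalized to no-inhibition and no-enzyme or reference-inhibitor controls.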
# [16] = target: Alpha-galactosidase A (Homo sapiens) (UniProt P06280); assay: Counterscreen for Glucocerebrosidase Inhibitors: qHTS Assay for Human alpha-Galactosidase at pH 4.5 (AID 992; active = well fitted curve in the direction sought with a large enough effect; an effect the other way counts as inactive or inconclusive; note: 0% is about no effect)
# Alpha-galactosidase A (Homo sapiens), sequence (P06280 whole entry, looked up): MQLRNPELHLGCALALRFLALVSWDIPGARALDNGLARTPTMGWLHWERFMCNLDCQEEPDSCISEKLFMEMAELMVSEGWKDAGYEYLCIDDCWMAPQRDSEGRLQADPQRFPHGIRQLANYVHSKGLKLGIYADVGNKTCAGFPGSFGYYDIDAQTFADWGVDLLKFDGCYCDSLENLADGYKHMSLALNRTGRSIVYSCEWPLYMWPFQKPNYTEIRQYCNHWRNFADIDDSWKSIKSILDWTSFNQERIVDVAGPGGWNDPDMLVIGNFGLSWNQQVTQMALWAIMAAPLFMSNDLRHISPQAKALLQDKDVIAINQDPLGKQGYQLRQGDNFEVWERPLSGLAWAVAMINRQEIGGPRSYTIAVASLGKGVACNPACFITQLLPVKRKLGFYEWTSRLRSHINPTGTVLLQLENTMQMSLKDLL
# In short: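 Steps: enzyme (2 nM final), then compound across 0.7 nM to 77 uM, then 80 uM fluorogenic galactopyranoside substrate; incubate 20 min at room temperature; quench at pH 10; measure fluorescence at 365/440 nm.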
# [17] = qHTS Assay for Identification of Small Molecule Agonists for Hypoxia Response Element Signaling Pathway (AID 914; active = well fitted activation curve with a large enough effect in the signal ratio, with a control signal flat, not every such curve was filed as active; the % refers to the signal ratio; note: % of control where 0% means no effect); conditions: ME-180 (cervical carcinoma) HRE-bla reporter, beta-lactamase ratio, CoCl2, 17 h; activation: hits give high values
# In short: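 Reporter activity (beta-lactamase, CCF4 460nm/530nm ratio) in HRE-bla ME-180 cells is recorded after 17 h compound exposure with EC50 CoCl2 at 37 degrees Celsius. AC50 values come from titration data.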
smiles,measurement,setting,value
CC(=O)N[C@H](Cc1c[nH]c2ccccc12)C(=O)O,"activity change, negative = inhibition",[1],3.17% [at 7.69 µM]
same,"activity change, negative = inhibition",[2],4.78% [at 7.69 µM]
same,"activity, negative = inhibition",[3],14.4% [at 7.69 µM]
same,Potency,[4],> 46 µM
same,Potency,[5],> 9.22 µM
same,"activity change, negative = inhibition",[6],4.22% [at 11.4 µM]
same,Potency,[7],inactive
O=c1c2c3c(sc2nc2n1CCCS2)CCCC3,"activity change, negative = inhibition",[1],-22.8%
same,"activity change, negative = inhibition",[2],-17.4%
same,"activity, negative = inhibition",[3],1.96%
same,Potency,[4],> 20.6 µM
CN(C)C(=O)c1ccc(-c2ccc3ncnc(NC4CC4)c3c2)cc1,"activity change, negative = inhibition",[1],-22.9% [at 7.69 µM]
same,"activity change, negative = inhibition",[2],12.3% [at 7.69 µM]
same,"activity, negative = inhibition",[3],-3.61% [at 7.69 µM]
same,Potency,[4],> 46 µM
same,Potency,[5],> 46 µM
same,Potency,[6],inactive
same,Potency,[7],inactive
same,Potency,[8],inactive
CC(C)(C)c1cc(Br)c(O)c(CN(Cc2cc(C(C)(C)C)cc(Br)c2O)C2CCCCC2)c1,"activity change, negative = inhibition",[1],10.4% [at 7.69 µM]
same,"activity change, negative = inhibition",[2],3.39% [at 7.69 µM]
same,"activity, negative = inhibition",[3],-1.22% [at 7.69 µM]
same,Potency,[4],> 46 µM
same,Potency,[5],> 9.22 µM
same,"activity change, negative = inhibition",[6],19.2% [at 11.4 µM]
same,Potency,[7],inactive
same,Potency,[9],0.199 µM (active)
same,Potency,[10],0.631 µM (active)
COc1ccc(-c2nnc3sc(COc4ccccc4)nn23)cc1,"activity change, negative = inhibition",[1],-22.1%
same,"activity change, negative = inhibition",[2],-15.2%
same,"activity, negative = inhibition",[3],-8.06%
same,Potency,[4],> 20.6 µM
O=C(O)[C@@H]1CCCN[C@H]1C(=O)O,"activity change, negative = inhibition",[1],13% [at 38 µM]
same,"activity change, negative = inhibition",[2],-7.71% [at 38 µM]
same,"activity, negative = inhibition",[3],-12.9% [at 38 µM]
same,Potency,[4],> 46 µM
same,Potency,[5],> 46 µM
same,Potency,[6],inactive
same,Potency,[7],inactive
same,Potency,[11],inactive
same,Potency,[12],inactive
same,Potency,[13],inactive
same,Potency,[14],inactive
same,outcome,[15],inactive
same,outcome,[16],inactive
CNc1ccccc1-c1nc2ccccc2n(C)c1=O,"activity change, negative = inhibition",[1],11.2%
same,"activity change, negative = inhibition",[2],-2.49%
same,"activity, negative = inhibition",[3],12%
same,Potency,[4],> 20.6 µM
same,activation,[17],-4.3%
CN(Cc1ccccc1)Cc1c[nH]c2ccccc12,"activity change, negative = inhibition",[1],15.6%
same,"activity change, negative = inhibition",[2],-28.7%
same,"activity, negative = inhibition",[3],7.69%
same,Potency,[4],> 20.6 µM
same,activation,[17],-19.8%
